Measurements as given in PubChem BioAssay (NCATS).
Values without a mark were called inactive. Results filed as inconclusive are left out. Active and inactive are the calls of the source. Unless noted, calls come from the whole dose curve; as a rule, active = well fitted curve in the direction sought with a large enough effect; inconclusive = small, poorly fitted or top-dose-only effect, or another doubt; inactive = no such curve, though single readings can be large; an effect the other way counts as inactive or inconclusive.

What was measured:
[1] = target: Lysosomal acid glucosylceramidase (Homo sapiens) (UniProt P04062); test: Glucocerebrosidase-p2 (AID 348; in the data active = potency below about 10 µM; note: potency is the fitted concentration of half-maximal effect); conditions: purified GBA, blue fluorogenic substrate, 40 min
Procedure, shortened: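 Normal human glucocerebrosidase (0.2 nM) with blue fluorogenic substrate (80 uM final) in citrate/phosphate pH 5.9 with 10mM sodium taurocholate, 0.01% tween-20; 40 min RT, NaOH/glycine stop; fluorescence Ex 365/Em 440; AC50 from a titration from 0.6 nM upwards.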

[2] = AP1 Signaling Pathway (AID 357; active = well fitted curve in either direction with a large enough effect, not every such curve was filed as active;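 note: ME-180 reporter cells stimulated with EGF at its EC50 level; % is set by controls: 0 for no effect and ±100 for the full control effect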); conditions: ME-180 AP-1-bla reporter, EGF-induced, beta-lactamase ratio, 5 h; at 7.69 µM (top of the series) unless noted
Procedure, shortened: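 Cells are seeded overnight, exposed to compound titrations and an EC50 level of EGF for 5 hours at 37 °C, then loaded with CCF4 dye for 2.5 hours. Beta-lactamase activity under the AP-1 element is read as a blue/green ratio.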

[3] = target: Cytochrome P450 1A2 (Homo sapiens) (UniProt P05177); test: p450-cyp1a2 (AID 410; calls by dose curve; note: potency is the fitted concentration of half-maximal effect); conditions: recombinant CYP1A2, luciferin-ME demethylation, luminescence; series mostly up to 57 µM
Procedure, shortened: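 O-Demethylation of luciferin 6' methyl ether by human CYP1A2 is monitored as luciferase luminescence. Substrate sits at Km (100uM); enzyme is 20nM. Values are scaled to 57 uM furafylline as maximal inhibition.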

[4] = NFAT Signaling Pathway (AID 444; active = well fitted curve in either direction with a large enough effect, not every such curve was filed as active;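 note: carbachol stimulus at about its EC50 of 1 µM final; % is set by controls: 0 for no effect and ±100 for the full control effect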); conditions: Jurkat NFAT-bla M1, carbachol, beta-lactamase ratio, 5 h; at 7.69 µM (top of the series) unless noted
Procedure, shortened: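 Jurkat cells with NFAT-driven β-lactamase reporter and co-expressed M1 receptor, stimulated with carbachol (final 1 uM, ~EC50), compound titration, 5 h at 37 °C. CCF4 loaded 1 h at RT; 460/530 nm ratio gave %activity and AC50.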

[5] = Stat Signaling Pathway (AID 446; active = well fitted curve in either direction with a large enough effect, not every such curve was filed as active;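 note: ME-180 cervical cancer cells given 40 pM IL-6 alongside compound; SIE-controlled beta-lactamase reporter measured as 460/530 nm FRET emission ratio; % is set by controls: 0 for no effect and ±100 for the full control effect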); conditions: ME-180 (cervical carcinoma) SIE beta-lactamase reporter, IL-6 stimulated, 5 h; at 7.69 µM (top of the series) unless noted
Procedure, shortened: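 Normalization used AC90 stimulation (300 pM IL-6) and AC90 inhibition (125 nM pan-JAK inhibitor at 40 pM IL-6). The underlying signal is SIE-driven beta-lactamase in ME-180 cells after 5 h IL-6 exposure with compound.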

[6] = target: Glucocorticoid receptor (Homo sapiens) (UniProt P04150); test: GR-GFP Redistribution (AID 450;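 active = compounds whose dose series gives a full or clear partial fitted curve of increased nuclear translocation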; note: potency is the fitted concentration of half-maximal effect); conditions: U2OS GR-GFP nuclear translocation, laser cytometry, 2 h
[7] = target: Glucocorticoid receptor (Homo sapiens) (UniProt P04150); test: GR-EFC Redistribution (AID 451; calls by dose curve; note: potency is the fitted concentration of half-maximal effect); conditions: CHO-K1 GR-EFC translocation, beta-gal luminescence, 2 h
Procedure, shortened: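 CHO-K1 cells expressing nuclear EA and GR-ED fragments of b-gal; compounds titrated up to 46 uM final, 2 h at 37 C. GR nuclear translocation read as complemented b-gal luminescence after 1 h RT detection.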

[8] = target: Mitogen-activated protein kinase 10 (Mus musculus) (UniProt Q61831); test: JNK3 AlphaScreen Assay (AID 530; active = well fitted curve in either direction with a large enough effect, not every such curve was filed as active;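 note: kinase came from lysate of stimulated human HepG2 cells; signal reports phosphorylation of biotinylated GST-cJun 1-79 at Ser73 with 10 µM ATP; % is set by controls: 0 for no effect and ±100 for the full control effect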); conditions: JNK3 lysate, c-Jun phosphorylation; series mostly up to 57.1 µM
Procedure, shortened: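 Activity was read by AlphaScreen after JNK3-containing HepG2 lysate (cytokine pre-activated) phosphorylated biotinylated GST-cJun with 10 uM ATP at room temperature. Phospho-Ser73 cJun antibody with Protein-A acceptor beads provided detection.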

[9] = target: 3',5'-cyclic-AMP phosphodiesterase 4B (Homo sapiens) (UniProt Q07343); test: qHTS Assay for Inhibitors of PDE-IV (AID 607; active = well fitted activation curve with a large enough effect in the main read-out, with a control signal flat, not every such curve was filed as active; note: % of control where 0% means no effect); conditions: HEK293 ACTOne CNG channel cells, membrane potential fluorescence; series mostly up to 22.9 µM
Procedure, shortened: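 HEK293 ACTOne cells with CNG channel (1000/well), endogenous PDE4; membrane potential dye, compounds up to 22.9 uM final. Fluorescence Ex 535/Em 590; RO 20-1724 (100 uM final) as reference.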

[10] = target: Cytochrome P450 3A4 (Homo sapiens) (UniProt P08684); test: qHTS Assay for Inhibitors and Substrates of Cytochrome P450 3A4 (AID 884); conditions: recombinant CYP3A4, Luciferin-PPXE luminescence; series mostly up to 57.1 µM; note: potency is the fitted concentration of half-maximal effect; nearly all actives have a fitted effect of over 50% in size
Procedure, shortened: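 Luminescent readout of luciferin produced by CYP3A4 (20 nM) dealkylation of Luciferin-PPXE, 25 uM (its KM). NADPH-driven reaction ran 60 min at RT after 10 min compound preincubation; data scaled to 57 uM ketoconazole as 100% inhibition.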

[11] = target: Cytochrome P450 3A4 (Homo sapiens) (UniProt P08684); test: qHTS Assay for Activators of Cytochrome P450 3A4 (AID 885); conditions: recombinant CYP3A4, Luciferin-PPXE luminescence, 60 min; series mostly up to 57.1 µM; note: nearly all actives have a fitted effect of over 65% in size
Procedure, shortened: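 Human CYP3A4 dealkylates Luciferin-PPXE to luciferin, which luciferase detection converts to light. Substrate was at its KM (25uM), buffer 200mM KPO4, reaction 60 min at RT.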

[12] = target: Dual specificity protein kinase CLK4 (Homo sapiens) (UniProt Q9HAZ1); test: qHTS Assay for Inhibitors of CDC-like Kinase 4 (Kinase-Glo Assay) (AID 1770); conditions: recombinant Clk4, Kinase-Glo ATP depletion luminescence; series mostly up to 66.7 µM; note: nearly all actives have a fitted effect of over 65% in size; note: potency is the fitted concentration of half-maximal effect
Procedure, shortened: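 Readout: Kinase-Glo luminescence from ATP left after a 4.5 h room-temperature reaction of 25 nM Clk4 with 100 uM RS peptide and 1 uM ATP (final). Buffer: 25 mM Tris pH 7.5, 10 mM MgCl2.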

[13] = target: Dual specificity protein kinase CLK4 (Homo sapiens) (UniProt Q9HAZ1); test: qHTS Assay for Inhibitors of CDC-like Kinase 4 (ADP-Glo Assay) (AID 1771); conditions: recombinant CLK4, ADP-Glo luminescence; series mostly up to 80 µM; note: nearly all actives have a fitted effect of over 70% in size; note: potency is the fitted concentration of half-maximal effect
Procedure, shortened: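 Compounds are pin-transferred onto substrate mix (100 uM RS peptide, 1 uM ATP), then 25 nM Clk4 is added. After 1 hr at room temperature, ADP-Glo reagent runs 45 min, detection reagent 30 min, then luminescence is read.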

[14] = target: Dual specificity protein kinase CLK4 (Homo sapiens) (UniProt Q9HAZ1); test: qHTS Assay for Inhibitors of CDC-like Kinase 4 (ADP-FP Assay) (AID 1795); conditions: Transcreener ADP fluorescence polarization; series mostly up to 50 µM; note: nearly all actives have a fitted effect of over 60% in size; note: potency is the fitted concentration of half-maximal effect
Procedure, shortened: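 FP readout: Orange Transcreener ADP2 tracer (4 nM) plus ADP antibody, read after 30 min at room temperature. Kinase step: 6.25 nM Clk4, 100 uM RS peptide, 1 uM ATP, pH 7.5, 1 h.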

[15] = Primary qHTS for small molecule stabilizers of the endoplasmic reticulum resident proteome: Secreted ER Calcium Modulated Protein (SERCaMP) assay (AID 1508630); conditions: SH-SY5Y GLuc-SERCaMP (Gaussia luciferase released on ER calcium loss) secretion, thapsigargin, luminescence; series mostly up to 38.4 µM; note: % is set by controls: 0 for no effect and ±100 for the full control effect
Procedure, shortened: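 The SH-SY5Y reporter protocol was run at 3 concentrations up to 38.3 uM (primary) or 11 concentrations (follow-up): 16 h compound, 100 nM thapsigargin for 4 h, then extracellular luciferase luminescence.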

[16] = target: Cytochrome P450 2D6 (Homo sapiens) (UniProt P10635); test: qHTS Assay for Inhibitors and Substrates of Cytochrome P450 2D6 (AID 891); conditions: recombinant CYP2D6, luciferin-ME EGE luminescence; series mostly up to 57.1 µM; note: potency is the fitted concentration of half-maximal effect; nearly all actives have a fitted effect of over 60% in size
Procedure, shortened: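 Luminescent read-out of luciferin formed by 5 nM human CYP2D6 demethylating 30 uM Luciferin-ME EGE (Km level) over 60 min at room temperature after NADPH regeneration addition. Data normalized to full inhibition by 1.43 uM quinidine.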

[17] = target: Ubiquitin carboxyl-terminal hydrolase 1 (Homo sapiens) (UniProt O94782); test: Inhibitors of USP1/UAF1: Pilot qHTS (AID 504865); conditions: purified USP1/UAF1, Ub-rhodamine cleavage fluorescence; series mostly up to 54.9 µM;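 note: rhodamine fluorescence freed from ubiquitin-rhodamine substrate followed over time; top concentration of the series differs between compounds; % is set by controls: 0 for no effect and ±100 for the full control effect; nearly all actives have a fitted effect of over 35% in size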
Procedure, shortened: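 1nM USP1/UAF1 + cpd, 15 min RT; start w/ Ub-Rho 150nM final; kinetic FL 480/540 nm, 6 reads q60 s. Buffer 50mM HEPES pH 7.8, 0.5mM EDTA, 1mM TCEP, 0.01% Tween-20, 0.1 mg/ml BSA.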

Sequence of Cytochrome P450 1A2 (Homo sapiens) (P05177 whole entry, looked up): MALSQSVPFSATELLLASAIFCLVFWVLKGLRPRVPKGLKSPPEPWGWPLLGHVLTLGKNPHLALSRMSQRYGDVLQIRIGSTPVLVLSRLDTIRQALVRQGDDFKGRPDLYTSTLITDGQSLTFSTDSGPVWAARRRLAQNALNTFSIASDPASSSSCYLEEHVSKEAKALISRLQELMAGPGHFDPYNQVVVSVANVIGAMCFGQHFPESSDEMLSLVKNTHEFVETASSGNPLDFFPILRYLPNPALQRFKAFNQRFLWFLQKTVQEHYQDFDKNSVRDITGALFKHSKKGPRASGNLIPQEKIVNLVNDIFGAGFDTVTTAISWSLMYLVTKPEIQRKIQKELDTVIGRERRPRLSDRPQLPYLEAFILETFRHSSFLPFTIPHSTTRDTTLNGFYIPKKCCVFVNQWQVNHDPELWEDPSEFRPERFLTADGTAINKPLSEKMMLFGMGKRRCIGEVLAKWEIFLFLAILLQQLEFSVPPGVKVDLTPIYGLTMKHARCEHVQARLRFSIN
Sequence of Dual specificity protein kinase CLK4 (Homo sapiens) (Q9HAZ1 whole entry, looked up): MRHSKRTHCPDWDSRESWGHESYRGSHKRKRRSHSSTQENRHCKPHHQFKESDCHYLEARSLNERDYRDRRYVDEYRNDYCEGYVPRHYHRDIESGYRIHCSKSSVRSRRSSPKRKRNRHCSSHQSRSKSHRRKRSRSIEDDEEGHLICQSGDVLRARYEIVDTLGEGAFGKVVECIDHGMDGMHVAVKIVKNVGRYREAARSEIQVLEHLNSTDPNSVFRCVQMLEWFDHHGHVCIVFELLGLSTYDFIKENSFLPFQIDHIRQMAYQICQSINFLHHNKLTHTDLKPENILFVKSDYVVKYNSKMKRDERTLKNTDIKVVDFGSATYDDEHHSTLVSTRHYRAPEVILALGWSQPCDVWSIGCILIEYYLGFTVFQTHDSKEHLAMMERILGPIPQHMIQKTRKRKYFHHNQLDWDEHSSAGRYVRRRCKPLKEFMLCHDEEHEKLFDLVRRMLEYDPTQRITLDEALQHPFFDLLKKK
Sequence of Glucocorticoid receptor (Homo sapiens) (P04150 whole entry, looked up, the tested form may be a part): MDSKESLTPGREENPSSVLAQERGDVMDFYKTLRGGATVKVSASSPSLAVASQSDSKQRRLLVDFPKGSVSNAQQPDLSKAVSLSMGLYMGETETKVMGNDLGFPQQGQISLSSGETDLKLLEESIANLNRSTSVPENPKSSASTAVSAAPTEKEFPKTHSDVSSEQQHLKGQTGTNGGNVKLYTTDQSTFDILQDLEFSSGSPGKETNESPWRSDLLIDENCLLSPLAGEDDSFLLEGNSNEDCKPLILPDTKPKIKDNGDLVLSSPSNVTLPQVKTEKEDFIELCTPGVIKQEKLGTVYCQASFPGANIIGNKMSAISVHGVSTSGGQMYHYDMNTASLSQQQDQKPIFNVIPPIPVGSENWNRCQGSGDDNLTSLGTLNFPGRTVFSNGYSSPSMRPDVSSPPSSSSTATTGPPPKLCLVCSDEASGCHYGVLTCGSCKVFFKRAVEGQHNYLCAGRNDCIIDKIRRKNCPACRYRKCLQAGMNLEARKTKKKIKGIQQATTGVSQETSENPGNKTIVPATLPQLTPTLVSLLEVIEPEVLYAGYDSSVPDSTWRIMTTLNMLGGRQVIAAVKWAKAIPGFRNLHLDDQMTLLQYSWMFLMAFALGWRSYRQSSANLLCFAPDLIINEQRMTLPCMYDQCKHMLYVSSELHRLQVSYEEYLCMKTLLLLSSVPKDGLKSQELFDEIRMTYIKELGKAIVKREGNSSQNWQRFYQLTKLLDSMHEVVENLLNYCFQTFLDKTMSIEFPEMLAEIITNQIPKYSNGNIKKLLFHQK
Sequence of Cytochrome P450 3A4 (Homo sapiens) (P08684 whole entry, looked up): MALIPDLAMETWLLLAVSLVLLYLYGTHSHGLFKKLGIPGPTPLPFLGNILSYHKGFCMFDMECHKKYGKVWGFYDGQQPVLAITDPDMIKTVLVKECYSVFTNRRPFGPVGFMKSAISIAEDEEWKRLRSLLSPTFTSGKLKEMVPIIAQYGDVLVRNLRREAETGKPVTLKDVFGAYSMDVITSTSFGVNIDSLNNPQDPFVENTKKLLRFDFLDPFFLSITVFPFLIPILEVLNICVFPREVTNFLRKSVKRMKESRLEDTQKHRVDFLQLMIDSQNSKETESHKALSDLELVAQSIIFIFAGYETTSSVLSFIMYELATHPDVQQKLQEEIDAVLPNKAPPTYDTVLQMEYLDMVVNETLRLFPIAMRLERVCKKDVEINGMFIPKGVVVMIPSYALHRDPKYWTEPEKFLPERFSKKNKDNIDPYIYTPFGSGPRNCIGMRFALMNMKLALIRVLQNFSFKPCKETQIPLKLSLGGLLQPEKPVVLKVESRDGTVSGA
Sequence of Ubiquitin carboxyl-terminal hydrolase 1 (Homo sapiens) (O94782 whole entry, looked up): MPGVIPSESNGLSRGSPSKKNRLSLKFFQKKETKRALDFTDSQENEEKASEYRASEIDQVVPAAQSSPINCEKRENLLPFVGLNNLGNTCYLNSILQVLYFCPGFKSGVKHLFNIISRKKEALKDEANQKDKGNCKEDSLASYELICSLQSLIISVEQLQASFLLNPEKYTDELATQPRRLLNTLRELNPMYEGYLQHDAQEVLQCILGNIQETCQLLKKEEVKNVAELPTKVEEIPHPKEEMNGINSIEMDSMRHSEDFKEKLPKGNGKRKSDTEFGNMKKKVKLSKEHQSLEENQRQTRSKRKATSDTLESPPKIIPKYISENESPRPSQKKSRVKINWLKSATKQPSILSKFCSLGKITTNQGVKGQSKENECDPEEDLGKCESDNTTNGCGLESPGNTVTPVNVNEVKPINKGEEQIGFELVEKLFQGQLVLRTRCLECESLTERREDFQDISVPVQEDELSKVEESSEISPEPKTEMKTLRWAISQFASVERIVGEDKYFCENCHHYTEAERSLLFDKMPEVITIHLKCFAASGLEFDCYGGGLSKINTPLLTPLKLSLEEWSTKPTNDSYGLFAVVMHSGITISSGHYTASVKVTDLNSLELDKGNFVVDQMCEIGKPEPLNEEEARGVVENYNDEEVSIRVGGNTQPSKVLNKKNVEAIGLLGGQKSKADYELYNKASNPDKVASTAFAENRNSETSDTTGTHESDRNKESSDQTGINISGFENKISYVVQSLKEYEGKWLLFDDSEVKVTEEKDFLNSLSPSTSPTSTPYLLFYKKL
Sequence of 3',5'-cyclic-AMP phosphodiesterase 4B (Homo sapiens) (Q07343 whole entry, looked up): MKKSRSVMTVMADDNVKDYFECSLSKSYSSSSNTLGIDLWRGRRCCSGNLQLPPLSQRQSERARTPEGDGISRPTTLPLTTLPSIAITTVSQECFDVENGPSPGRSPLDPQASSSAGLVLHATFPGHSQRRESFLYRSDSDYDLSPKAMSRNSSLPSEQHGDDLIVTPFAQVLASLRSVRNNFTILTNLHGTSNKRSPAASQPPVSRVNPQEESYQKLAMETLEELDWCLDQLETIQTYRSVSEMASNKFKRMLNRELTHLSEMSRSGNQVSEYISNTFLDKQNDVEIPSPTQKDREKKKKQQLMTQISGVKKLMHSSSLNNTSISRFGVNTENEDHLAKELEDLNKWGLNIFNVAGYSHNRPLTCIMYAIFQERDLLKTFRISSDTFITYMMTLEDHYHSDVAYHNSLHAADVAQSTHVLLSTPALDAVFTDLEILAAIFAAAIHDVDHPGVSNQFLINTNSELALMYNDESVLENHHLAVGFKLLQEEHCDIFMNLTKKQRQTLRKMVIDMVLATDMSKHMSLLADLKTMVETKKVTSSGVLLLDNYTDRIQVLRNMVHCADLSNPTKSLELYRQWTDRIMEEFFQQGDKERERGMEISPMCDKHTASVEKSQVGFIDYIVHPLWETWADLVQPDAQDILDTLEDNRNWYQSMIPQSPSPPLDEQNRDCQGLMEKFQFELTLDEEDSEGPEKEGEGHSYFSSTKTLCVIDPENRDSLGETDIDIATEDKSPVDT
Sequence of Lysosomal acid glucosylceramidase (Homo sapiens) (P04062 whole entry, looked up): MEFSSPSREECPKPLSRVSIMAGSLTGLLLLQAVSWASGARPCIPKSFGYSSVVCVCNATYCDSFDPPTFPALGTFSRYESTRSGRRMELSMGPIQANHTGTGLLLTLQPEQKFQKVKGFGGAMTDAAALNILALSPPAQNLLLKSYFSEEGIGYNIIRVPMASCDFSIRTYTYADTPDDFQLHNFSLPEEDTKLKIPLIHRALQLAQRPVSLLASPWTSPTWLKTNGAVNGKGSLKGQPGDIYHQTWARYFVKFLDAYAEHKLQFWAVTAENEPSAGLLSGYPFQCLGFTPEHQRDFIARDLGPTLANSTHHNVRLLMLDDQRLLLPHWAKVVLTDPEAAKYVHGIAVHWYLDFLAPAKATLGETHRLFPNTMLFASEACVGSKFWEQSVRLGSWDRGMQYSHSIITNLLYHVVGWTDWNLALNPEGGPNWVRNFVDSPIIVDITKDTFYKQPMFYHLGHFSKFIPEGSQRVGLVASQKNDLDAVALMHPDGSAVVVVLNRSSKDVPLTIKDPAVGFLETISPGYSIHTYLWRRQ
Sequence of Cytochrome P450 2D6 (Homo sapiens) (P10635 whole entry, looked up): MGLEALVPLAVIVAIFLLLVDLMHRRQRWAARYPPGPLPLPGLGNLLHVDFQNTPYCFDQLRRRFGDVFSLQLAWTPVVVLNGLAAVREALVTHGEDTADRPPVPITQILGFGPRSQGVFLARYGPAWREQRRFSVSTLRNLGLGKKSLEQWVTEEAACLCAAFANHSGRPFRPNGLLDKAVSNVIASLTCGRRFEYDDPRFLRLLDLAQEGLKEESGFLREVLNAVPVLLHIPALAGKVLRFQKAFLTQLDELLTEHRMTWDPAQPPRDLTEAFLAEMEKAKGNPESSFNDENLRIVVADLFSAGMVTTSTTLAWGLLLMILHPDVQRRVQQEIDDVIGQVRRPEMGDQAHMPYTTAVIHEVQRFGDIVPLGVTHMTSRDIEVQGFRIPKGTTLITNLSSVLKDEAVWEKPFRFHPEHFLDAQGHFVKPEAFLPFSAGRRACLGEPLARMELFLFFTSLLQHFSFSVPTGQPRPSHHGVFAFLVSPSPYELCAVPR

SMILES	Potency [1]	activity change, negative = inhibition [2]	Potency [3]	activity change, negative = inhibition [4]	activity, negative = inhibition [5]	Potency [6]	Potency [7]	Potency [8]	Potency [9]	Potency [10]	Potency [11]	Potency [12]	Potency [13]	Potency [14]	outcome [15]	Potency [16]	Potency [17]
Cc1cnc(CNc2nc(-c3ccccc3C(F)(F)F)nc3ccccc23)cn1	> 11.4 µM	-16.3%	12.6 µM (active)	12.8%	-2.08%	> 46 µM	> 46 µM	inactive	inactive	5.01 µM (active)	inactive	inactive	inactive	inactive	inactive	–	–
COc1ccc(CNc2ccnc(-c3ccccc3OC)n2)c(OC)c1	> 11.4 µM	3.33%	5.01 µM (active)	-9.22%	1.07%	> 46 µM	> 46 µM	inactive	–	6.31 µM (active)	inactive	inactive	inactive	inactive	inactive	3.98 µM (active)	–
CCNc1ncc2nc(-c3ccc(F)cc3)c(=O)n(C[C@H]3CCCO3)c2n1	> 11.4 µM	-0.226%	1.26 µM (active)	12.6%	–	> 9.22 µM	> 46 µM	inactive	–	–	–	inactive	inactive	inactive	inactive	–	inactive
COc1ncc2nc(C)c(=O)n(CCc3ccccc3)c2n1	> 11.4 µM	-1.51%	2 µM (active)	-3.03%	-12.2%	> 9.22 µM	> 46 µM	inactive	–	–	inactive	inactive	inactive	inactive	inactive	–	inactive
COc1cccc(Cn2c(=O)cnc3cnc(OCc4ccccc4)nc32)c1	> 11.4 µM	-24.3%	12.6 µM (active)	-4.5%	-13.2%	> 9.22 µM	> 46 µM	inactive	–	–	inactive	inactive	inactive	inactive	inactive	–	inactive
COc1cccc(Cn2c(=O)cnc3cnc(OC)nc32)c1	> 11.4 µM	17.7%	12.6 µM (active)	20%	–	> 9.22 µM	> 46 µM	inactive	inactive	–	inactive	inactive	inactive	inactive	inactive	–	inactive
Cc1cnc(CNc2ncnc3ccc(-c4ccc5c(c4)OCO5)cc23)cn1	> 11.4 µM	-18.1%	0.398 µM (active)	14.2%	-16.2%	> 46 µM	> 46 µM	–	inactive	2.51 µM (active)	inactive	0.282 µM (active)	0.398 µM (active)	0.224 µM (active)	inactive	–	inactive
c1nc(NC2CC2)c2cc(-c3ccoc3)ccc2n1	> 11.4 µM	-18%	0.794 µM (active)	6.95%	-16.7%	> 46 µM	> 46 µM	inactive	–	–	inactive	0.794 µM (active)	0.708 µM (active)	0.178 µM (active)	inactive	–	inactive
COc1ncc2nc(-c3ccc(Cl)cc3)c(=O)n(CCC#N)c2n1	> 11.4 µM	-9.68%	–	3.96%	-4.68%	> 9.22 µM	> 46 µM	inactive	inactive	–	–	inactive	inactive	inactive	inactive	–	inactive
CN(Cc1ccco1)c1ccnc(-c2cccc(C#N)c2)n1	> 11.4 µM	-18.2%	0.398 µM (active)	–	2.59%	> 46 µM	> 46 µM	inactive	inactive	–	inactive	14.1 µM (active)	15.8 µM (active)	14.1 µM (active)	inactive	–	inactive
Cc1noc(C)c1-c1ccc2ncnc(N3CCOCC3)c2c1	> 11.4 µM	11%	12.6 µM (active)	–	-8.22%	> 46 µM	> 46 µM	inactive	inactive	–	inactive	12.6 µM (active)	7.94 µM (active)	8.91 µM (active)	inactive	–	inactive
CN(C)c1ncc2nc(-c3cccc(C#N)c3)c(=O)n(C[C@H]3CCCO3)c2n1	> 11.4 µM	-22.3%	3.16 µM (active)	–	1.32%	> 9.22 µM	> 46 µM	inactive	inactive	–	–	inactive	inactive	inactive	inactive	–	inactive
